Screens as filed in PubChem BioAssay.
Hits are enriched below; roughly 17% of the tested compounds scored in any of these assays.
DT40 TDP1 no CPT: qHTS for Inhibitors of human tyrosyl-DNA phosphodiesterase 1 (TDP1): qHTS in cells in absence of CPT; AID 686978, 2013; Potency, µM (top dose mostly 46.2 µM), for inactives: at the top dose activity change, negative = growth inhibition, hits mostly inhibitors; DT40 Tdp1-/- hTDP1 cells, no CPT, ATP luminescence, 48 h; 420,000 compounds, 15% hits; further: on the % scale 0 is the no-effect control and ±100 the full control effect; nearly all actives have a fitted effect of over 55% in size
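Stably hTDP1-transfected Tdp1-null chicken DT40 cells were treated with library compounds minus camptothecin and grown for at least 48 hr at 37 °C, after which cellular ATP was quantified by luminescence.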
DT40 TDP1 CPT: DT40-hTDP1 cell growth loss with CPT; chicken DT40 Tdp1-/-;hTDP1 cells + 20 nM CPT, ATP luminescence, 48 h; 420,000 compounds, 12% hits; AID 686979; Potency, µM (titrated, usually from 46.2 µM), without a hit: at the top dose activity change, negative = growth inhibition, usual class: inhibitors; further: on the % scale 0 is the no-effect control and ±100 the full control effect; nearly all actives have a fitted effect of over 55% in size
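Chicken DT40 Tdp1-/- cells stably complemented with human TDP1 were seeded at 400 cells/well in medium containing 20 nM camptothecin, exposed to pin-transferred compounds, and grown at 37 °C for at least 48 hr. Viability was read as ATP luminescence.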
HepG2 viability: HepG2 cytotoxicity, counter-screen for TGF-b inhibitors. HepG2 CAGA-GFP viability, ATP luminescence, 18 h. Potency, µM (series often up to 46.1 µM), without a hit: at the top dose activity change, negative = cytotoxicity, most hits filed as cytotoxic. 410,000 compounds, 0.76% hits. AID 588856
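HepG2 CAGA-GFP cells (1000/well, DMEM with 1% FBS) received compound, then TGF-beta at 500 pg/mL final, and were incubated 18 hours at 37 degrees C. Viability was read by CellTiter-Glo luminescence. Media-only wells were set as complete cell-killing and DMSO as no toxicity.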
TGFb inhibitor: inhibitors of TGF-b signaling; HepG2 CAGA-GFP TGF-b/SMAD3 reporter, GFP fluorescence, 18 h; TGF-beta stimulated, 500 pg/mL final; Potency, µM (doses to about 46.1 µM), without a hit: at the highest dose activity, negative = inhibition, usual class: inhibitors; 410,000 compounds, 1.2% hits; further: on the % scale 0 is the no-effect control and ±100 the full control effect; nearly all actives have a fitted effect of over 65% in size
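GFP signal (ex488/em500-530) from TGF-beta-stimulated HEPG2 CAGA-GFP cells, 500 pg/mL final, 18 h at 37 degrees C in DMEM plus 1% FBS, normalized to unstimulated and DMSO-stimulated controls.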
S2 tox: reduces viability in counter-screen for ATXN expression inhibitors | Potency, µM (series often up to 56.7 µM), hits mostly cytotoxic | 400,000 compounds, 0.49% hits | S2 cells (HEK-293 line with an ATXN2-luciferase reporter) viability, CellTiter-Fluor protease fluorescence, 24 h | AID 651635; further: nearly all actives have a fitted effect of over 40% in size
ATXN2 expr inh: inhibitors of ATXN2 expression | 360,000 compounds, 0.72% hits | Potency, µM (highest dose often 57 µM), inactives show at the highest dose activity change, negative = inhibition, actives largely listed as inhibitors | HEK-293 ATXN2-luciferase reporter, luminescence, 24 h; further: on the % scale 0 is the no-effect control and ±100 the full control effect; nearly all actives have a fitted effect of over 55% in size
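ATXN2-luciferase reporter cells (luciferase flanked by upstream and downstream ATXN2 gene portions) were treated 24 h at 37 °C with compounds at up to 57 uM. SteadyGlo luminescence gave expression; GF-AFC fluorescence gave viability.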
* = called active by the depositor; i = inactive; ? = inconclusive; · = not tested or not shown; ! = not active in a repeat; [ ] = another dose, or the depositor's remark. The call rests on the fitted dose curve; in most records, active means well fitted curve in the direction sought with a large enough effect; inconclusive means small, poorly fitted or top-dose-only effect, or another doubt; inactive means no such curve, though single readings can be large; an effect the other way counts as inactive or inconclusive. Potency means the concentration at half of the fitted maximal effect.

SMILES	DT40 TDP1 no CPT	DT40 TDP1 CPT	HepG2 viability	TGFb inhibitor	S2 tox	ATXN2 expr inh
Cc1ccccc1N1CCN(C2CCCN(C(=O)CCN3CCCCC3=O)C2)CC1 (stereo unspecified)	24.7%	3.4%	-1.4%	2.7%	i	-2.0%
CN(C)/C=C/C(=O)c1c(F)cccc1F	4.1%	12.3%	14.4%	8.5%	i	·
CCC(=O)C1=C(c2cccc([N+](=O)[O-])c2)N(C(=O)CC)n2c(nnc2-c2ccccc2)S1	3.26µM*	4.11µM*	-4.8%	-4.9%	·	·
COc1ccc(C(=O)Nc2ccccc2Cc2ccccc2)c(OC)c1	?	18.4µM*	6.6%	?	i	0.3%
CCC(C)NCCCCOc1ccc(Cl)cc1C (stereo unspecified)	20.6µM*	?	-32.9%	-8.0%	i	-15.5%
Cc1ccc(NC(=O)C(=O)NCC2(c3ccccc3)CCCC2)cc1C	-17.1%	?	3.3%	?	i	6.0%
CCOC(=O)C1CCCN(C(=O)c2cc(Nc3ccc(OC)c(OC)c3)nc3ccccc23)C1 (stereo unspecified)	16.4µM*	?	-19.7%	-3.8%	i	6.2%
COc1ccc(C(C(=O)NC2CCCC2)N(C(=O)c2snc(C(N)=O)c2N)c2cccc(O)c2)cc1 (stereo unspecified)	13µM*	?	-44.9%	-2.5%	i	1.0%
CC1CCCN(Cc2nc3c(c(=O)n(C)c(=O)n3C)n2Cc2ccc(Cl)cc2)C1 (stereo unspecified)	-14.8%	-10.2%	7.2%	-1.5%	i	3.5%
COc1ccc(Nc2ncccc2C(=O)Nc2ccccc2)cc1	29.1µM*	23.1µM*	-79.8%	21.8%	i	-1.6%
CC(=O)N1c2ccc(S(=O)(=O)N3CCC(C(=O)N4CCN(c5ccccc5F)CC4)CC3)cc2CC1C (stereo unspecified)	?	25.9µM*	-1.1%	-3.1%	i	-32.8%
O=C(Nc1ccncc1)Nc1ccccc1Cl	?	?	-27.7%	6.0%	i	5.9%
CC(=O)Oc1cc(C(=O)OCC(=O)NC23CC4CC(CC(C4)C2)C3)cc(OC(C)=O)c1OC(C)=O	?	5.8µM*	-37.6%	-21.6%	i	-29.1%
Cc1ccc(-c2nc3ccc(C)cn3c2Cc2ccccn2)cc1	18.4µM*	?	·	·	?	-4.3%
COc1ccc(Cc2c(-c3ccccc3)nc3c4ccccc4ccn23)c(C)c1	14.6µM*	?	-23.6%	?	?	6.0%
COc1ccc(C)cc1-n1cnc2cc(C(=O)NC3CCCCCC3)ccc21	?	?	-11.9%	?	?	?
CC(C)N(Cc1ccccc1)c1ncnc2c1nnn2C	?	?	-5.5%	-7.8%	·	·
C=CCc1ccc(OCc2ccc(C(=O)Nc3ccc(NC(C)=O)cc3)o2)c(OC)c1	16.4µM*!	?	-33.8%	?	?	34.0%
CCCN1C(=O)c2[nH]nc(-c3ccccc3O)c2C1c1ccc(OCc2ccccc2)c(OC)c1 (stereo unspecified)	16.4µM*	16.4µM*	-42.0%	12.6µM*	·	·
COc1ccc(Oc2ncc3ncc(=O)n(-c4ccc(OC)cc4)c3n2)cc1	-25.6%	-5.4%	·	·	·	·
COc1cccc(/C=N/NC(=O)C[n+]2ccccc2)c1OC	-8.4%	-8.9%	8.7%	0.1%	i	6.3%
O=S(=O)(NCc1ccccn1)C(F)(F)F	-10.7%	-16.9%	20.4%	-2.1%	i	-4.7%
CCc1nn(CCCC(=O)N2CCN(c3cccc(C)c3C)CC2)c(=O)c2cc3occc3n12	?	?	-28.7%	-28.1%	?	·
O=C(NCc1ccc(F)cc1)C1CCCN(c2ncnc3onc(-c4ccc(F)cc4)c23)C1 (stereo unspecified)	16.4µM*	20.6µM*	-24.4%	-15.0%	i	-14.0%
